# Results reported in the supplement of paper PMC9135407.
# Several values for one entry are separate records, joined by “and”; a condition that tells them apart may be missing. Equal values may be shown once. Where a name gives a salt, the structure may show the parent alone. The whole screen tested about 5,800 compounds, of which about 620 (11%) showed activity. The entries come from a sample that favours actives as a whole. Values without a mark were called inactive.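 Rule for the calls: active = score above a cut-off or among the top three wells of a plate; in these data no inactive exceeds 0.85.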
# Tested on: primary human hepatic stellate cells (donor 1)
# Assay: scaled lipid accumulation score (0 = DMSO-like, 1 = nortriptyline-like); higher = stronger HSC inactivation (lipid re-accumulation), active = hit call of the paper
# Settings: 48 h
# [1] = library stock concentration: 10 mM
# [2] = library stock concentration: 3.33 mM
# [3] = library stock concentration: 80 uM
# [4] = library stock concentration: 400 uM
# [5] = library stock concentration: 2 mM
# [6] = library stock concentration: 1 mM
# [7] = library stock concentration: 6.4 mM
compound,measurement,setting,value
COC(=O)C[C@H](NC(=O)[C@H](C)NC(=O)[C@@H](NC(=O)OCc1ccccc1)C(C)C)C(=O)CF,scaled lipid accumulation score,library stock concentration: 10.7 mM,≤ -0.012
CC(=O)N[C@@H](CCC(N)=O)C(=O)O,scaled lipid accumulation score,[1],≤ 0
N#CC(c1ccnc(NCCc2cccnc2)n1)c1nc2ccccc2s1 (stereo not given) [JNK Inhibitor V],scaled lipid accumulation score,[2],0.329
N#CC(c1ccnc(NCCc2cccnc2)n1)c1nc2ccccc2s1 (stereo not given),scaled lipid accumulation score,[3],≤ 0
same,scaled lipid accumulation score,[4],≤ 0
same,scaled lipid accumulation score,[5],0.058
same,scaled lipid accumulation score,[1],0.62
CC(=O)NCCCCCCNC(C)=O,scaled lipid accumulation score,[1],≤ 0
COc1cc2c(cc1O)[C@@H](Cc1ccc(O)cc1)[N+](C)(C)CC2 [Magnocurarine iodide],scaled lipid accumulation score,[1],0.116
CCOCC(O)COc1ccc(NC(=O)CC[S+](C)C)cc1 (stereo not given) [Suplatast Tosylate],scaled lipid accumulation score,[2],≤ 0
same,scaled lipid accumulation score,[1],≤ 0
CCOCC(O)COc1ccc(NC(=O)CC[S+](C)C)cc1 (stereo not given) [Suplatast tosylate],scaled lipid accumulation score,[1],≤ -0.001
NC1=NCC2c3ccccc3Cc3ccccc3N12 (stereo not given) [Epinastine hydrochloride],scaled lipid accumulation score,[1],0.592
NC1=NCC2c3ccccc3Cc3ccccc3N12 (stereo not given) [Epinastine HCl],scaled lipid accumulation score,[2],≤ 0
same,scaled lipid accumulation score,[1],0.038
CCOC(=O)C(Cc1ccc(O)cc1)NC(C)=O (stereo not given) [Acetyl tyrosine ethyl ester],scaled lipid accumulation score,[1],≤ 0
CCCCC/C=C/C/C=C/CCCCCCCC(=O)O [Linoelaidic Acid],scaled lipid accumulation score,[6],0.006
C[C@]12CC[C@H](O)CC1=CC[C@@H]1[C@@H]2CC[C@]2(C)C(n3cnc4ccccc43)=CC[C@@H]12 [Galeterone],scaled lipid accumulation score,[2],0.137
CC(=O)[C@H]1CC[C@H]2[C@@H]3CC=C4C[C@@H](O)CC[C@]4(C)[C@H]3CC[C@]12C [Pregnenolone],scaled lipid accumulation score,,0.084
same,scaled lipid accumulation score,[2],≤ 0
same,scaled lipid accumulation score,library stock concentration: 6.3 mM,≤ 0
same,scaled lipid accumulation score,[1],≤ 0
C[C@]12CC[C@H](O)CC1=CCC1C2CC[C@]2(C)C(n3cnc4ccccc43)=CCC12 (stereo not given in full) [Galeterone],scaled lipid accumulation score,[1],1.27 (active)
N[C@@H](Cc1ccc(O)c([N+](=O)[O-])c1)C(=O)O [Nitrotyrosine],scaled lipid accumulation score,[6],0.016
CC(C)NCCCn1c(Sc2cc3c(cc2I)OCO3)nc2c(N)ncnc21 [listing 1 of 2 here],scaled lipid accumulation score,[2],0.728
CC(C)NCCCn1c(Sc2cc3c(cc2I)OCO3)nc2c(N)ncnc21 [listing 2 of 2 here],scaled lipid accumulation score,[1],0.881 (active)
O=C(CCc1ccc(O)c(O)c1)N[C@@H](CC(=O)OCc1ccccc1)C(=O)OCc1ccccc1,scaled lipid accumulation score,[6],≤ 0
CC1(COc2ccc3c(c2)ncn3-c2ccc3cccc(N4CCC(N)CC4)c3n2)COC1 [listing 1 of 2 here],scaled lipid accumulation score,[1],0.404
COCCOc1ccc2c(c1)ncn2-c1ccc2cccc(N3CCC(N)CC3)c2n1 [listing 1 of 2 here],scaled lipid accumulation score,[3],≤ 0
same,scaled lipid accumulation score,[4],0.202
same,scaled lipid accumulation score,[5],0.523
same,scaled lipid accumulation score,[2],0.785
same,scaled lipid accumulation score,[1],0.832
CC1(COc2ccc3c(c2)ncn3-c2ccc3cccc(N4CCC(N)CC4)c3n2)COC1 [listing 2 of 2 here],scaled lipid accumulation score,[2],0.869 (active)
COCCOc1ccc2c(c1)ncn2-c1ccc2cccc(N3CCC(N)CC3)c2n1 [listing 2 of 2 here],scaled lipid accumulation score,[1],0.937 (active)
NC1CCN(c2cccc(Cl)n2)CC1,scaled lipid accumulation score,[1],0.62 and 0.499
COc1c2c(nc3ccccc13)OC(C(C)(O)CO)C2 (stereo not given) [Dubinidine],scaled lipid accumulation score,,≤ 0
O=C(O)CCCC=CCC1C(O)CC(O)C1C=CC(O)COc1cccc(C(F)(F)F)c1 [15(S)-Fluprostenol],scaled lipid accumulation score,[6],≤ 0
CCCCCCCCC=CCCCCCCCCOCCOP(=O)([O-])OCC[N+](C)(C)C [Oleyloxyethyl Phosphorylcholine],scaled lipid accumulation score,[6],≤ 0
CC/C=C\C/C=C\C/C=C\C/C=C\CCCCCCC(=O)OCC [.omega.-3 Arachidonic Acid ethyl ester],scaled lipid accumulation score,[6],≤ 0
CCCCCCCCCCCCCCCCCCCCCCCCC(=O)OC [Pentacosanoic Acid methyl ester],scaled lipid accumulation score,[6],≤ 0
CCCc1cc(C(=O)c2ccc(-c3ccccc3)cc2)ccc1OCCCN1CCCc2c(OC(C)(C)C(=O)O)cccc21,scaled lipid accumulation score,[6],≤ 0
CCCCCCCCC=CCCCCCCCCCCCC(N)=O [13-Docosenamide],scaled lipid accumulation score,[6],≤ 0
[O-][n+]1cccc(CO)c1,scaled lipid accumulation score,[1],≤ 0
CCCCC/C=C\C/C=C\C/C=C\C/C=C\CCCC(=O)OC(CO)CO [2-Arachidonoyl Glycerol],scaled lipid accumulation score,[6],≤ 0
CCCCC/C=C\C/C=C\C/C=C\C/C=C\CCCC(=O)OC(CO)CO [2-Arachidonoylglycerol],scaled lipid accumulation score,[6],0.011
CCCCCCCCCCCCC[N+](C)(C)Cc1ccccc1 [Benzalkonium chloride],scaled lipid accumulation score,[1],0.182
CCCCCCCCCCCCCCCCn1cc[n+](Cc2ccccc2)c1C.[I-],scaled lipid accumulation score,[2],0.92 (active)
"CCCCCCCCCCCCCCCCn1cc[n+](Cc2ccccc2)c1C [eEF-2 Kinase Inhibitor, NH125]",scaled lipid accumulation score,[2],0.247
CCCCCCCCCCCCCCCCn1cc[n+](Cc2ccccc2)c1C,scaled lipid accumulation score,[3],≤ -0.001
same,scaled lipid accumulation score,[4],≤ -0.001
same,scaled lipid accumulation score,[5],≤ -0.001
same,scaled lipid accumulation score,[1],0.213 and 0.435
CC/C=C\C/C=C\C/C=C\CCCCCCCC(=O)N[C@@H](Cc1ccc(O)cc1)C(=O)O [N-(.alpha.-Linolenoyl) Tyrosine],scaled lipid accumulation score,[6],≤ 0
"CCCCC/C=C\C=C\CCCCCCCCC(=O)O [10(E),12(Z)-Conjugated Linoleic Acid]",scaled lipid accumulation score,[6],0.069
CCC=CCC=CCC=CCC=CCCCCC(=O)OCC [Stearidonic Acid ethyl ester],scaled lipid accumulation score,[6],≤ 0
CC(=O)N[C@@H](CSC/C=C(\C)CC/C=C(\C)CC/C=C(\C)CCC=C(C)C)C(=O)O [N-acetyl-S-geranylgeranyl-L-Cysteine],scaled lipid accumulation score,[6],≤ 0 and ≤ -0.021
Clc1ccc2c(c1)CCc1cccnc1C2=C1CCNCC1,scaled lipid accumulation score,[1],1.52 (active)
Clc1ccc2c(c1)CCc1cccnc1C2=C1CCNCC1 [Desloratidine],scaled lipid accumulation score,[7],0.46
Cc1cccc(CN2CCN(C(c3ccccc3)c3ccc(Cl)cc3)CC2)c1 (stereo not given) [Meclizine hydrochloride],scaled lipid accumulation score,[1],0.376 and 0.485
C(=C(\CCNC1)/C1)(/c2c(cccn2)CC3)\c(ccc(Cl)c4)c34 [Desloratadine],scaled lipid accumulation score,[7],1.03 (active)
Cc1cccc(CN2CCN(C(c3ccccc3)c3ccc(Cl)cc3)CC2)c1 (stereo not given) [Meclozine dihydrochloride],scaled lipid accumulation score,,0.368
Clc1ccc2c(c1)CCc1cccnc1C2=C1CCNCC1 [Desloratadine],scaled lipid accumulation score,[2],0.268
same,scaled lipid accumulation score,[1],0.837
CCOC(=O)N1CCC(=C2c3ccc(Cl)cc3CCc3cccnc32)CC1,scaled lipid accumulation score,[1],≤ 0
CCOC(=O)N1CCC(=C2c3ccc(Cl)cc3CCc3cccnc32)CC1 [Loratadine],scaled lipid accumulation score,[2],≤ 0
same,scaled lipid accumulation score,library stock concentration: 5.2 mM,≤ 0
same,scaled lipid accumulation score,[1],≤ 0 and 0.008
Cc1cncc(CN2CCC(=C3c4ccc(Cl)cc4CCc4cccnc43)CC2)c1.O=C(O)C=CC(=O)O [Rupatadine Fumarate],scaled lipid accumulation score,[1],0.862 (active)
Cc1cncc(CN2CCC(=C3c4ccc(Cl)cc4CCc4cccnc43)CC2)c1 [Rupatadine Fumarate],scaled lipid accumulation score,[2],0.371
CCOC(=O)N1CCC(=C2c3ccc(Cl)cc3CCc3cccnc32)CC1 [Loratidine],scaled lipid accumulation score,[1],0.128
CCCCC/C=C/C/C=C/C/C=C/C/C=C/CCCC(=O)Oc1ccc2ccc(=O)oc2c1 [7-hydroxycoumarinyl Arachidonate],scaled lipid accumulation score,[6],≤ 0
CC(C)(C)c1nc2c3cc[nH]c(=O)c3c3cc(F)ccc3c2[nH]1 [Merck -5 (0.4 mM)],scaled lipid accumulation score,[4],≤ -0.005
CC(C)(C)c1nc2c3cc[nH]c(=O)c3c3cc(F)ccc3c2[nH]1 [JAK Inhibitor I],scaled lipid accumulation score,[2],≤ 0
CC(C)(C)c1nc2c3cc[nH]c(=O)c3c3cc(F)ccc3c2[nH]1 [Merck -5 (2 mM)],scaled lipid accumulation score,[5],≤ -0.005
CC(C)(C)c1nc2c3cc[nH]c(=O)c3c3cc(F)ccc3c2[nH]1 [Merck -5 (10 mM)],scaled lipid accumulation score,[1],0.114
COc1ccc2c(c1)c(CC(=O)NCCc1ccccc1)c(C)n2C(=O)c1ccc(Cl)cc1 [N-(2-phenylethyl)-Indomethacin amide],scaled lipid accumulation score,[6],0.049
O=c1ncn2nc(Sc3ccc(F)cc3F)ccc2c1-c1c(Cl)cccc1Cl,scaled lipid accumulation score,[3],0.019
same,scaled lipid accumulation score,[4],0.039
same,scaled lipid accumulation score,[5],0.129
same,scaled lipid accumulation score,[2],0.019
same,scaled lipid accumulation score,[1],≤ 0 and 0.119
C[C@@H](O)[C@H]1C(=O)N2C(C(=O)OCOC(=O)C(C)(C)C)=C(SC3CN(C4=NCCS4)C3)[C@H](C)[C@H]12 [Tebipenem Pivoxil],scaled lipid accumulation score,[2],≤ 0
same,scaled lipid accumulation score,[1],≤ 0
"O=P(O)(O)O[C@H]1[C@@H](O)[C@H](O)[C@@H](OP(=O)(O)O)[C@H](OP(=O)(O)O)[C@H]1O [D-myo-Inositol-2,4,5-triphosphate (sodium salt)]",scaled lipid accumulation score,[6],≤ 0
O=C1C(Cl)=C(N2C(=O)CCC2=O)C(=O)c2ccccc21 [MEK Inhibitor II],scaled lipid accumulation score,[2],0.073
CCCCCCCCCCCCCC(=O)OCC [Myristic Acid ethyl ester],scaled lipid accumulation score,[6],0.028
"COc1cc2/c(=N/c3ccc(Br)cc3F)nc[nH]c2cc1OCC1CCN(C)CC1 [Vandetanib  (ZD6474, Zactima) (10 mM)]",scaled lipid accumulation score,[1],0.445
"COc1cc2c(Nc3ccc(Br)cc3F)ncnc2cc1OCC1CCN(C)CC1 [Vandetanib  (ZD6474, Zactima) (0.4 mM)]",scaled lipid accumulation score,[4],1.1 (active)
C=CC(=O)N1CCC(Oc2cc3c(Nc4ccc(Cl)c(Cl)c4F)ncnc3cc2OC)CC1 [Poziotinib],scaled lipid accumulation score,[3],0.111
same,scaled lipid accumulation score,[4],0.281
same,scaled lipid accumulation score,[5],0.059
same,scaled lipid accumulation score,[1],0.72
COc1cc2/c(=N/c3ccc(Br)cc3F)nc[nH]c2cc1OCC1CCN(C)CC1 [Vandetanib (ZD6474)],scaled lipid accumulation score,[1],0.754
COc1cc2ncnc(Nc3ccc(O)c(Br)c3)c2cc1OC,scaled lipid accumulation score,[2],≤ 0
same,scaled lipid accumulation score,[1],≤ 0
COc1cc2c(Nc3ccc(Br)cc3F)ncnc2cc1OCC1CCN(C)CC1 [Vandetanib],scaled lipid accumulation score,[5],1.27 (active)
same,scaled lipid accumulation score,[1],1.66 (active)
COc1cc2c(Nc3ccc(Br)cc3F)ncnc2cc1OCC1CCN(C)CC1 [Vandetanib (ZD6474)],scaled lipid accumulation score,[2],1.18 (active)
"COc1cc2c(Nc3ccc(Br)cc3F)ncnc2cc1OCC1CCN(C)CC1 [Vandetanib  (ZD6474, Zactima) (2 mM)]",scaled lipid accumulation score,[5],0.855 (active)
COc1cc2/c(=N/c3ccc(Br)cc3F)nc[nH]c2cc1OCC1CCN(C)CC1 [Vandetanib],scaled lipid accumulation score,[3],0.09
same,scaled lipid accumulation score,[4],0.381
COc1cc2ncnc(Nc3ccc(O)c(Br)c3)c2cc1OC [JAK3 Inhibitor II],scaled lipid accumulation score,[2],≤ 0
COc1cc2ncnc(Nc3ccc(Cl)cc3F)c2cc1OC,scaled lipid accumulation score,[2],≤ 0
same,scaled lipid accumulation score,[1],≤ 0 and ≤ -0.001
